Measurements from PubChem BioAssay (Tox21).
The source made the active and inactive calls. A call without a number means that no potency is given here. Unless noted, calls follow the shape of the dose curve; as a rule, active = well fitted curve in the direction sought with a large enough effect in the repeat runs; inconclusive = weak or mixed curves; inactive = no such curve, though single readings can be large; an effect the other way counts as inactive or inconclusive.

Experiments:
[1] = qHTS assay to test for compound auto fluorescence at 535 nm (green) in HEK293 cells (AID 720680)
[2] = qHTS assay to test for compound auto fluorescence at 460 nm (blue) in HEK293 cell free culture (AID 720681)
Summary of the method: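 Test compounds were pinned into cell-free culture medium (DMEM with 10% FBS) and fluorescence was read directly at Ex/Em 405/460 nm. Signals were expressed as fluorescence equivalents of triamterene, with DMSO vehicle as control.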

[3] = qHTS assay to test for compound auto fluorescence at 535 nm (green) in HEK293 cell free culture (AID 720682)
Summary of the method: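 Fluorescein serves as the green reference fluorophore; each compound's intrinsic emission at 535 nm (excitation 485 nm) is reported as an equivalent amount of that dye, measured in serum-containing DMEM without cells.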

[4] = qHTS assay to test for compound auto fluorescence at 590 nm (red) in HEK293 cell free culture (AID 720683)
Summary of the method: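 Tox21 10K library compounds were pinned into cell-free DMEM with 10% FBS and fluorescence was read at excitation 540 nm. Activity is expressed as Rose Bengal sodium equivalency.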

[5] = qHTS assay to test for compound auto fluorescence at 590 nm (red) in HepG2 cell free culture (AID 720684)
Summary of the method: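 Red fluorescence (540 nm excitation, 590 nm emission) was measured after compound transfer into cell-free MEM supplemented with 10% FBS. Values are equivalencies against Rose Bengal sodium.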

[6] = qHTS assay to test for compound auto fluorescence at 460 nm (blue) in HepG2 cell free culture (AID 720685)
Summary of the method: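 Compound (23 nL) or DMSO pinned into cell-free MEM with 10% FBS; blue fluorescence read at 405/460 nm excitation/emission, expressed as auto-fluorescence equivalency to triamterene.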

[7] = qHTS assay to test for compound auto fluorescence at 535 nm (green) in HepG2 cell free culture (AID 720686)
[8] = qHTS assay to test for compound auto fluorescence at 460 nm (blue) in HepG2 cells (AID 720687)
Summary of the method: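 Cells (2,000/well in MEM with 10% FBS) attached overnight at 37 C, then were exposed to compound or DMSO for 1 hr at 37 C, 5% CO2. Fluorescence read at Ex/Em 405/460 nm, expressed as triamterene-equivalent signal.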

[9] = target: Glucocorticoid receptor (Homo sapiens) (UniProt P04150); test: qHTS assay to identify small molecule agonists of the glucocorticoid receptor (GR) signaling pathway (AID 720691; active = well fitted activation curve with a large enough effect in the signal ratio in the repeat runs, not every such curve was filed as active; inconclusive = weak or mixed curves, or effect the other way; inactive = no such curve, though single readings can be large or run the other way; the % refers to the signal ratio; also: potency is read from the fitted curve at half-maximal effect); settings: GR-bla HeLa, beta-lactamase reporter ratio, 18 h; activation: at 62.4 µM (top of the series)
Summary of the method: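 qHTS in GR-bla HeLa cells: 4 h settling at 37 C/5% CO2, 18 h compound incubation at 37 C, 2 h LiveBLAzer B/G FRET substrate at room temperature, fluorescence intensity measured.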

[10] = qHTS assay to identify small molecule antagonists of the glucocorticoid receptor (GR) signaling pathway - cell viability counter screen (AID 720693); also: nearly all actives have a fitted effect of over 55% in size
[11] = qHTS assay for identifying genotoxic compounds that show differential cytotoxicity against isogenic chicken DT40 cell lines with known DNA damage response pathways - Rad54/Ku70 mutant cell line (AID 743015); also: nearly all actives have a fitted effect of over 60% in size; also: potency is read from the fitted curve at half-maximal effect
[12] = qHTS assay to identify small molecule antagonists of the androgen receptor (AR) signaling pathway using the MDA cell line - cell viability counter screen (AID 743041; also: nearly all actives have a fitted effect of over 45% in size)
Summary of the method: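 MDA-kb2 AR-luc human breast carcinoma cells (MMTV-luciferase, AR/GR responsive) were treated with compounds plus R1881 agonist for 16 h at 37 °C. Viability was read as CellTiter-Fluor fluorescence in the same wells as the reporter assay.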

[13] = qHTS assay for identifying genotoxic compounds that show differential cytotoxicity against isogenic chicken DT40 cell lines with known DNA damage response pathways - Rev3 mutant cell line (AID 743014); also: nearly all actives have a fitted effect of over 55% in size; also: potency is read from the fitted curve at half-maximal effect
[14] = qHTS assay to identify small molecule antagonists of the androgen receptor (AR) signaling pathway - cell viability counter screen (AID 743033; also: nearly all actives have a fitted effect of over 45% in size)
[15] = target: Androgen receptor (Homo sapiens) (UniProt P10275); test: qHTS assay to identify small molecule agonists of the androgen receptor (AR) signaling pathway (AID 743036; active = well fitted activation curve with a large enough effect in the signal ratio in the repeat runs, with a control signal flat, not every such curve was filed as active; inconclusive = weak or mixed curves, or effect the other way; inactive = no such curve, though single readings can be large or run the other way; the % refers to the signal ratio)
Summary of the method: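 Fluorescence from a beta-lactamase FRET substrate served as read-out in AR-UAS-bla GripTite HEK293 cells. Cells were treated with DMSO-dissolved compounds for 16 h at 37C, then with LiveBLAzer B/G substrate for 2 h at room temperature.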

[16] = target: Androgen receptor (Homo sapiens) (UniProt P10275); test: qHTS assay to identify small molecule agonists of the androgen receptor (AR) signaling pathway using the MDA cell line (AID 743040; also: nearly all actives have a fitted effect of over 20% in size; also: potency is read from the fitted curve at half-maximal effect)
Summary of the method: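 MDA-kb2 breast carcinoma cells stably carrying an MMTV-driven luciferase reporter (AR- and GR-responsive) were seeded and held 5 h at 37C, 0% CO2, then exposed to compounds in DMSO for 16 h. Luminescence was read 30 min after ONE-Glo addition.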

[17] = target: Androgen receptor (Homo sapiens) (UniProt P10275); test: qHTS assay to identify small molecule antagonists of the androgen receptor (AR) signaling pathway using the MDA cell line (AID 743042; also: nearly all actives have a fitted effect of over 55% in size)
Summary of the method: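 MDA-kb2 cells (human breast carcinoma, stably carrying an MMTV-luciferase reporter responsive to AR and GR) were plated at 3,000 cells/well and preincubated 5 hr at 37C, then given compound plus R1881 agonist for 16 h. ONE-Glo luminescence was read.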

[18] = qHTS assay for identifying genotoxic compounds that show differential cytotoxicity against isogenic chicken DT40 cell lines with known DNA damage response pathways - wild type cell line (AID 743012); also: nearly all actives have a fitted effect of over 60% in size; also: potency is read from the fitted curve at half-maximal effect
Summary of the method: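 First, wild type DT40 cells were plated at 300 per well and equilibrated about 0.5 h at 37 C/5% CO2. Next, compounds in DMSO were added and exposure lasted 40 h. Finally, CellTiter-Glo was added for 30 min at room temperature and luminescence recorded.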

[19] = target: Androgen receptor (Homo sapiens) (UniProt P10275); test: qHTS assay to identify small molecule antagonists of the androgen receptor (AR) signaling pathway (AID 743035; active = well fitted inhibition curve with a large enough effect in the signal ratio in the repeat runs, not every such curve was filed as active; inconclusive = weak or mixed curves, or effect the other way; inactive = no such curve, though single readings can be large or run the other way; the % refers to the signal ratio)
Summary of the method: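 Beta-lactamase FRET read (2 h RT incubation with LiveBLAzer B/G) following 16 h of compound plus R1881 treatment of AR-UAS-bla HEK293 cells, which had been pre-incubated 4 h at 37C.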

Chain of Androgen receptor (Homo sapiens) (P10275 whole entry, looked up): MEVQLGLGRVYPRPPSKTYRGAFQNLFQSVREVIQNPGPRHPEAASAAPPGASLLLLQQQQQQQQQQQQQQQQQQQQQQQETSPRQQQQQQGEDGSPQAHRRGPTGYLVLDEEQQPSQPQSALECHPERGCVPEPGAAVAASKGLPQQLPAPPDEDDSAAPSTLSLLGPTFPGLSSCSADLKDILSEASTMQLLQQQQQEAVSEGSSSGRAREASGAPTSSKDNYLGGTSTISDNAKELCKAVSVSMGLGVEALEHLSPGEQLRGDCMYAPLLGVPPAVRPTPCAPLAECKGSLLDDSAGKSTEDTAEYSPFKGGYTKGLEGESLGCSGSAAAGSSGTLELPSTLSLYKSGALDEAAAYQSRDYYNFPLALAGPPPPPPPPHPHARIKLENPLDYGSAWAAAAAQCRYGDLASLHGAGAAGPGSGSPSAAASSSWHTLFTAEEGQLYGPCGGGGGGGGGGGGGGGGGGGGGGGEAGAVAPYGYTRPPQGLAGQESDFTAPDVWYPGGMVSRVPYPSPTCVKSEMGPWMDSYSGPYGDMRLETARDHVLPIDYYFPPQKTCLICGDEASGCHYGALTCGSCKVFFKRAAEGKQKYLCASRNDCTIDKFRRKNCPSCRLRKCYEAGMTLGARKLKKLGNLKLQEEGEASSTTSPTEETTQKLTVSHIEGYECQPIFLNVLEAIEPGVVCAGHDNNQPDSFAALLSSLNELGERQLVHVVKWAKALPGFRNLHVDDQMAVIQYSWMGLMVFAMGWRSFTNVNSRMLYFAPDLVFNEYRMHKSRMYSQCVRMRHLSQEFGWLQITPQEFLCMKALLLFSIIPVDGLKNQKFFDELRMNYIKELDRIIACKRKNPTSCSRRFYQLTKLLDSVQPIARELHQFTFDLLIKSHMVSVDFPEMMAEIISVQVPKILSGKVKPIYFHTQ
Chain of Glucocorticoid receptor (Homo sapiens) (P04150 whole entry, looked up): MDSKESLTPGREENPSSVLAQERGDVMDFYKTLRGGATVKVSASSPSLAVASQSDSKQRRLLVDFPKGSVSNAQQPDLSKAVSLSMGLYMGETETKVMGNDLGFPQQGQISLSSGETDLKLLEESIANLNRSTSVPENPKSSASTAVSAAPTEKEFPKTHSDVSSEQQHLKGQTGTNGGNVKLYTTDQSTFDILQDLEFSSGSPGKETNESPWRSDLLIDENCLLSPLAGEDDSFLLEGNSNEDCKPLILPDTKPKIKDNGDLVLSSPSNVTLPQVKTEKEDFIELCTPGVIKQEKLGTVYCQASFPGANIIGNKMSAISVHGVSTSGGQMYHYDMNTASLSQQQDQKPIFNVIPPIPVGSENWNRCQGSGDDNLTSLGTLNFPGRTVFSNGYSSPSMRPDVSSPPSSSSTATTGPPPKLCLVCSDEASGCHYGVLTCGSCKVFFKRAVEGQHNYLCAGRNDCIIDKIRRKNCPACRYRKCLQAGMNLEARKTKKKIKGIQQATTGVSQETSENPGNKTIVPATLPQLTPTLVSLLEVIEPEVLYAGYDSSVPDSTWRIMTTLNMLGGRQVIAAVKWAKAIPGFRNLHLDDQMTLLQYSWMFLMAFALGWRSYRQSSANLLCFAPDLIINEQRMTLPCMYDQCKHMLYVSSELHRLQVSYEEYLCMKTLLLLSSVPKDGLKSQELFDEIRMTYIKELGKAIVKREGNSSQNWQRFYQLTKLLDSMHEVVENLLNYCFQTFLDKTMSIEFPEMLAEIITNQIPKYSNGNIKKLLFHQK

Compound | Potency [1] | Potency [2] | Potency [3] | Potency [4] | Potency [5] | outcome [6] | Potency [7] | outcome [8] | Potency [9] | Potency [10] | Potency [11] | Potency [12] | Potency [13] | Potency [14] | Potency [15] | Potency [16] | Potency [17] | Potency [18] | Potency [19]
CC(Oc1ccccc1)C(=O)N[C@@H]1C(=O)N2[C@@H]1SC(C)(C)[C@@H]2C(=O)O (stereo not given in full) | inactive | inactive | inactive | inactive | inactive | inactive | inactive | inactive | inactive | inactive | inactive | inactive | – | – | – | – | – | – | –
COc1ccc2c(=O)c(C)c(-c3ccccc3)oc2c1CN(C)C | inactive | inactive | inactive | inactive | inactive | inactive | inactive | inactive | inactive | inactive | 18.8 µM (active) | – | inactive | inactive | inactive | inactive | inactive | – | –
OC[C@@H](O)C(O)[C@H](O)CO | inactive | inactive | inactive | inactive | inactive | inactive | inactive | inactive | inactive | inactive | inactive | inactive | – | – | – | – | – | inactive | –
C=C1CC2C3CCC4=CC(=O)C=C[C@]4(C)[C@@]3(F)[C@@H](O)C[C@]2(C)[C@@]1(O)C(=O)COC(C)=O (stereo not given in full) | inactive | inactive | inactive | inactive | inactive | inactive | inactive | inactive | 0.0151 µM (active) | inactive | inactive | inactive | – | inactive | – | – | – | – | –
CC1(C)C(\C=C/C=C\C=C/C=C2/N(CCCCS(=O)(=O)O)c3ccc4ccccc4c3C2(C)C)=[N+](CCCCS(=O)(=O)[O-])c2ccc3ccccc3c21 | inactive | inactive | inactive | inactive | inactive | inactive | inactive | inactive | inactive | inactive | 29.8 µM (active) | – | 26.6 µM (active) | inactive | – | inactive | – | – | inactive
N[C@@H](C(=O)N[C@@H]1C(=O)N2C(C(=O)O)=C(Cl)CC[C@H]12)c1ccccc1 | inactive | inactive | inactive | inactive | inactive | inactive | inactive | inactive | 21.3 µM (active) | inactive | inactive | inactive | – | inactive | – | – | – | inactive | –
CC(CN1c2ccccc2Sc2cccnc21)N(C)C (stereo not given) | inactive | inactive | inactive | inactive | inactive | inactive | inactive | inactive | inactive | inactive | – | inactive | – | inactive | – | – | – | 29.8 µM (active) | –
O=C(O)c1cc2ccccc2c(Cc2c(O)c(C(=O)O)cc3ccccc23)c1O | inactive | inactive | inactive | inactive | inactive | inactive | inactive | inactive | inactive | inactive | inactive | inactive | – | inactive | – | – | – | – | –
CC(=O)O[C@H]1CC[C@@]2(C)C(=CC[C@H]3[C@@H]4CC[C@H](C(C)=O)[C@@]4(C)CC[C@@H]32)C1 | inactive | inactive | inactive | inactive | inactive | inactive | inactive | inactive | inactive | inactive | inactive | inactive | – | – | – | – | – | inactive | –
CCCCCCCCCCCCCCCCCCOP(=O)([O-])OC1CC[N+](C)(C)CC1 | inactive | inactive | inactive | inactive | inactive | inactive | inactive | inactive | inactive | inactive | 14.6 µM (active) | inactive | – | inactive | – | – | – | – | –
COc1ccc(C[C@H](C)NC[C@@H](O)c2ccc(O)c(NC=O)c2)cc1 | inactive | inactive | inactive | inactive | inactive | inactive | inactive | inactive | inactive | inactive | 26.6 µM (active) | inactive | – | inactive | – | – | – | 26.6 µM (active) | –
CC(=O)Nc1ccc(NC(=S)NC(=O)c2ccc(C(C)(C)C)cc2)cc1 | inactive | inactive | inactive | inactive | inactive | inactive | inactive | inactive | inactive | inactive | – | inactive | – | inactive | – | – | – | 2.66 µM (active) | –
CCN(CC)CCOC(=O)c1cccnc1 | inactive | inactive | inactive | inactive | inactive | inactive | inactive | inactive | inactive | inactive | inactive | inactive | – | inactive | – | – | – | – | –
COc1cc(NCCCC(C)N)c2ncccc2c1 (stereo not given) | inactive | inactive | inactive | inactive | inactive | inactive | inactive | inactive | inactive | inactive | 21.1 µM (active) | inactive | – | – | – | inactive | inactive | 29.8 µM (active) | –
C[C@@H]1C[C@H]2[C@@H]3CCC4=CC(=O)C=C[C@]4(C)[C@@]3(F)[C@@H](O)C[C@]2(C)[C@@]1(O)C(=O)COC(=O)c1cccc(S(=O)(=O)O)c1 | inactive | inactive | inactive | inactive | inactive | inactive | inactive | inactive | 0.338 µM [inconclusive] (active) | inactive | inactive | inactive | – | – | – | 0.0841 µM (active) | inactive | inactive | –
